# Data from ChEMBL document CHEMBL1157539, “Thousands of chemical starting points for antimalarial lead identification” (Nature, 2010).
# Test system: Plasmodium falciparum
# Assay: GSK_TCMDC: Inhibition of Plasmodium falciparum 3D7 in whole red blood cells, using parasite LDH activity as an index of growth. Test compounds present at 2uM
# Type: functional
row,SMILES,Inhibition [%]
1,CNC(=O)C1Cc2c([nH]c3cc(Br)ccc23)C2(CCN(CCc3ccccc3)CC2)N1 (stereo not given),100
2,CCOC(=O)C(C(=O)OCC)c1nc(C)ns1,99
3,CC(C)CCNC(=O)C1Cc2c([nH]c3ccc(Br)cc23)C2(CCN(Cc3ccccc3)CC2)N1 (stereo not given),96
4,O=C(NC1CCN(CCCOc2ccnc3cc(Cl)ccc23)C1)c1ccc(Br)cc1 (stereo not given),86
5,COC1CCC(C(=O)Nc2ccc(-c3cccc(-c4nc5cc(C(F)(F)F)ccc5[nH]4)c3)cc2)CC1 (stereo not given),85
6,CCC(N)(C#Cc1ccc(-c2c(C)[nH]c(C)c(Br)c2=O)cc1)CC,97
7,CC1(C)N=C(N)N=C(N)N1OCc1ccc2c(c1)OCO2,93
8,Cc1ccc(C2CC(c3cccs3)=NN2C(=O)c2ccc(Br)o2)cc1 (stereo not given),99
9,Cc1cc(N[C@@H](Cc2ccccc2)C(=O)NC2CCCC2)nc(NCCOc2ccccc2)n1.O=C(O)C(F)(F)F,98
10,O=C(CC1SC(N2N=C(c3cccs3)CC2c2ccccc2)=NC1=O)Nc1ccc(Cl)cc1 (stereo not given),83
11,Cc1ccccc1C(=O)NC(NC(=S)Nc1ccc([N+](=O)[O-])cc1)C(Cl)(Cl)Cl (stereo not given),100
12,Cc1ccccc1C1CCN(C2CCC(NC(=O)/C=C/c3ccc(C(F)(F)F)cc3)CC2)CC1 (stereo not given),95
13,CN1CCN(c2ccc3nccc(CCN4CCC(NCc5ccc6c(n5)NC(=O)CO6)CC4)c3n2)CC1.Cl,97
14,O=C(O)C(F)(F)F.c1ccc2[nH]c(-c3ccc(-c4ccc(CN5CCN(c6ccncc6)CC5)cc4)cc3)nc2c1,100
15,CC(=O)Nc1ccc(-c2nc3ccc(-c4nc5ccc(NC(C)=O)cc5[nH]4)cc3[nH]2)cc1,99
16,Cl.N#Cc1ccc(C2CCN(CC[C@H](N)Cc3ccc(Cl)s3)CC2)cc1,92
17,O=[N+]([O-])c1ccc2nc(Nc3ccc(Cl)c(Cl)c3)c(Nc3ccc(Cl)c(Cl)c3)nc2c1,100
18,Cc1nc(Nc2cc(Cl)ccc2O)nc(Nc2cc(Cl)ccc2O)c1[N+](=O)[O-],98
19,Cc1cc(C)cc(OCC(O)CN(Cc2cc(Cl)cc(Cl)c2)C(=O)Nc2ccc(Cl)cc2)c1 (stereo not given),97
20,CC(C)(C)c1ccc(-c2ccccc2CNC(=O)c2cccc(O)c2)cc1,99
21,O=C(/C=C/c1ccc(Cl)c(Cl)c1)NCCCCCN1CCC(NC(=O)c2cc(Cl)ccc2F)CC1,92
22,O=C(c1cc(-c2ccco2)n[nH]1)N1CCN(S(=O)(=O)c2ccc(Cl)cc2)CC1,96
23,COc1ccc(Nc2ccnc3cc(-c4ccccn4)ccc23)cc1OC.Cl,91
24,Nc1nc(N)c2cc(N(Cc3ccccc3)Cc3ccccc3)ccc2n1,99
25,O=C(Nc1ccc(N2CCN(Cc3ccccc3)CC2)cc1)c1cccs1.O=C(O)C(F)(F)F,87
